Results taken from PubChem BioAssay.

Test: JC-1 mitochondrial signal, unstimulated myeloma cells – cell-based, JC-1 fluorescence, RPMI8226, 24 h, 100 nL compound, profiling panel (AID 1169); note: test concentration not given here
Details: JC-1 mitochondrial potential fluorescence, higher = more signal

Question: With O=C1c2ccccc2[C@](Cc2ccccc2I)(C(=O)NCCN2CCOCC2)[C@H](c2ccc(CO)cc2)N1Cc1ccccc1 as the compound, how does the z-score read?
Answer: Its z-score is 0.231.

Question: With CN(C)CCCCNC(=O)[C@H]1C[C@H]2C(=O)N3CCC[C@H]3C(=O)N2[C@H]1c1ccc(O)cc1 as the compound, how does the z-score read?
Answer: Its z-score is 0.613.

Question: Which z-score does the source give for C=C(CCCC)C(=O)CC[C@@H](OC(=O)c1ccccc1-c1ccccc1C(=O)O)c1cccc(OCCO)c1 here?
Answer: The z-score was -0.694.

Question: Which z-score does the source give for C=C(C(=O)CC[C@H](OC(=O)c1cccnc1)c1ccc(CO)o1)C(C)C here?
Answer: Its z-score is 0.322.

Question: With COc1ccc(C#Cc2ccc3c(c2)[C@]2(C(=O)N3)[C@H](C(=O)N3CCc4cc(OC)c(OC)cc4C3)[C@H]3C(=O)O[C@H](c4ccccc4)[C@H](c4ccccc4)N3[C@@H]2c2ccc(O)cc2)cc1 as the compound, how does the z-score read?
Answer: Its z-score is -0.356.

Question: Which z-score does the source give for [N-]=[N+]=NCc1ccccc1C[C@@]1(C(=O)N2CCCCC2)N=C(c2ccc(OCCCO)cc2)O[C@@H]1c1ccccc1N=[N+]=[N-] here?
Answer: Its z-score is -1.25.

Question: For C=C[C@@H](COC(C)=O)NS(=O)(=O)c1ccc(Br)cc1, which z-score is on record?
Answer: Its z-score is -0.0875.

Question: Which z-score does the source give for CCOC(=O)C[C@H]1[C@H](OC(=O)c2ccc(-c3ccccc3)cc2)[C@@H](NC(=O)c2ccc3ccccc3c2)c2cc(OCCCO)ccc2N1C(=O)c1ccc2ccccc2n1 here?
Answer: Its z-score is 0.729.

Question: Which z-score does the source give for CC(C)(C)OC(=O)CC[C@]1(C(=O)NCCN2CCOCC2)N=C(c2ccc(OCCCO)cc2)O[C@H]1c1ccccc1 here?
Answer: Its z-score is -0.69.

Question: For C=CCOC(=O)[C@@H]1[C@H]2C(=O)O[C@H](c3ccccc3)[C@H](c3ccccc3)N2[C@H](c2ccc(OCCOC(=O)[C@H]3C[C@H]4C(=O)N[C@@H](CC(C)C)C(=O)N4[C@H]3c3ccc(O)cc3)cc2)[C@@]12C(=O)Nc1ccc(I)cc12, which z-score is on record?
Answer: The z-score was -0.952.

Question: Which z-score does the source give for O=C(CS)NCCCCCCNC(=O)[C@@H]1C[C@@H]2C(=O)N3CCC[C@H]3C(=O)N2[C@@H]1c1cccc(OCCO)c1 here?
Answer: Its z-score is 0.0158.

Question: For COc1ccccc1CN1C(=O)c2ccccc2[C@@H](C(=O)NC(C)C)[C@@H]1c1ccc(CO)cc1, which z-score is on record?
Answer: The z-score was 0.652.

Question: With C=CCOC(=O)[C@@H]1[C@H]2C(=O)O[C@H](c3ccccc3)[C@H](c3ccccc3)N2[C@H](c2ccc(OCCOC(=O)[C@H]3C[C@H]4C(=O)N[C@@H](CCCCNC(C)=O)C(=O)N4[C@H]3c3cccc(OCCO)c3)cc2)[C@@]12C(=O)Nc1ccc(I)cc12 as the compound, how does the z-score read?
Answer: Its z-score is -0.517.

Question: With O=C1OCC=C[C@H]2OC34C=CCN(Cn5nnc6ccccc65)C(=O)[C@H]3N(CCCCCCO)C(=O)[C@@H]4[C@@H]12 (stereo not given in full) as the compound, how does the z-score read?
Answer: The z-score was -0.638.

Question: Which z-score does the source give for COC(=O)Cn1c(C(=O)N2CCCC2)cc2c1C[C@H]1CN(C(=O)c3ccccc3)[C@@](Cc3ccc(F)cc3)(C(=O)OC)[C@@H]21 here?
Answer: The z-score was -0.135.

Question: With COc1cc(OC)c(C(O)C2C=CC3C(=O)N(c4ccccc4)C(=O)C3N2Nc2ccc(C#N)cc2)cc1Br (stereo not given) as the compound, how does the z-score read?
Answer: The z-score was -0.129.

Question: For COc1ccc([Si](C)(C)[C@@H]2[C@@H](CC(=O)N3CCC[C@H]3CO)O[C@]3(C(=O)N(Cc4ccc(N5C(=O)c6cccc7cccc5c67)cc4)c4ccccc43)[C@H]2C)cc1, which z-score is on record?
Answer: The z-score was -1.01.

Question: With CC=CC(O)C1C=CC2C(=O)N(c3ccccc3)C(=O)C2N1Nc1ccccc1 (stereo not given) as the compound, how does the z-score read?
Answer: Its z-score is -0.866.

Question: With CC(C)C(=C=CC[C@@H](O)c1ccccc1OCCO)C[C@@H](O)COCc1ccccc1 as the compound, how does the z-score read?
Answer: Its z-score is 0.0761.

Question: Which z-score does the source give for CC(C)(C)N1CC=CC23O[C@@H]4C=CCOC(=O)[C@@H]4[C@H]2C(=O)N(CCCO)[C@@H]3C1=O (stereo not given in full) here?
Answer: The z-score was -0.379.

Question: Which z-score does the source give for COc1c(C)cc(-c2cc3c(c(-c4ccccc4)n2)[Si](C(C)C)(C(C)C)OC3)cc1C here?
Answer: Its z-score is 0.00523.

Question: Which z-score does the source give for Cc1ccc(S[C@]2(C(=O)NCC(C)C)CC(=O)N(Cc3ccccc3Cl)[C@@H]2c2ccc(CO)cc2I)cc1 here?
Answer: The z-score was -0.788.

Question: Which z-score does the source give for O=C1O[C@@H](c2ccccc2)[C@@H](c2ccccc2)N2[C@@H](c3ccccc3OCCO)[C@]3(C(=O)Nc4ccc(C#CC5=CCCCC5)cc43)[C@@H](C(=O)NC[C@H](O)c3ccccc3)[C@H]12 here?
Answer: The z-score was -0.664.

Question: With O=C(O)[C@H](Cc1ccccc1)n1cc(-c2ccccn2)nn1 as the compound, how does the z-score read?
Answer: The z-score was -0.166.

Question: Which z-score does the source give for CC1CC/C=C\[C@H]2OC34C=CCN(CCN5CCOCC5)C(=O)[C@H]3N(CCO)C(=O)[C@@H]4C2C(=O)O1 (stereo not given in full) here?
Answer: Its z-score is 0.673.

Question: Which z-score does the source give for CCOC(=O)C[C@H]1[C@H](OC(=O)c2ccc(-c3ccccc3)cc2)[C@@H](NC(=O)C2CCCCC2)c2cc(OCCCO)ccc2N1C(=O)c1ccccc1 here?
Answer: The z-score was 0.115.

Question: With COCCCNC(=O)[C@@]1(Sc2ccc(C)cc2)CC(=O)N(Cc2cc(C(F)(F)F)cc(C(F)(F)F)c2)[C@@H]1c1ccc(CO)cc1 as the compound, how does the z-score read?
Answer: Its z-score is 0.786.

Question: Which z-score does the source give for CCCC[C@@H]1C[C@H]1[C@@H](NC(=O)c1cccnc1)c1ccc(-c2ccccc2)cc1 here?
Answer: The z-score was -0.642.

Question: Which z-score does the source give for O=C1O[C@@H](c2ccccc2)[C@@H](c2ccccc2)N2[C@@H](c3ccc(O)cc3)[C@]3(C(=O)Nc4ccc(C#CCCO)cc43)[C@@H](C(=O)Nc3nc4ccccc4s3)[C@H]12 here?
Answer: The z-score was -0.503.

Question: Which z-score does the source give for O=C(O)[C@]1(Cc2ccccc2)N=C(c2ccc(OCCCO)cc2)O[C@@H]1c1ccccc1 here?
Answer: The z-score was -0.833.

Question: Which z-score does the source give for Cc1ccc(S[C@]2(C(=O)NCc3ccccc3)CC(=O)N(C(C)C)[C@@H]2c2ccc(CO)cc2I)cc1 here?
Answer: Its z-score is -0.592.

Question: With Cc1ccc(C(C)CC(O)C2C=CC3C(=O)N(c4ccccc4)C(=O)C3N2Nc2ccc(C(C)C)cc2)o1 (stereo not given) as the compound, how does the z-score read?
Answer: The z-score was -0.778.

Question: Which z-score does the source give for C=CC[C@]12N=C(c3ccc(OCCCO)cc3)O[C@H]1c1ccccc1N(C)C2=O here?
Answer: The z-score was -1.17.

Question: With C=C(COC)/C(=C/C[C@@H](OC(=O)c1ccncc1)c1ccc(CO)o1)c1cnc2ccccc2c1 as the compound, how does the z-score read?
Answer: Its z-score is 0.0268.

Question: For O=C1NC(=O)C2C1C=CC(C(O)c1cc(C(F)(F)F)cc(C(F)(F)F)c1)N2Nc1ccc(Cl)cc1Cl (stereo not given), which z-score is on record?
Answer: Its z-score is -0.387.
